{"source": "PubChem BioAssay AID2685", "about": "(National Center for Advancing Translational Sciences (NCATS), 2010)", "note": "The campaign covered roughly 320,000 compounds. About 2,100 (0.66%) were called active. Inconclusive results (about 53%) are left out. Calls come from the whole dose curve; as a rule, active = well fitted inhibition curve with a large enough effect in the signal ratio, with a control signal flat (not every such curve was filed as active); inconclusive = small, poorly fitted or top-dose-only effect, or effect the other way, or a change in a side signal; inactive = flat fitted curve, though single readings scatter; the % refers to the signal ratio. The sample as a whole holds a higher share of actives than the screen did. Potency is the fitted concentration of half-maximal effect.", "data": [{"assay": "qHTS Assay for Lipid Storage Modulators in Drosophila S3 Cells;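 for cell number change: cells counted by Cell Tracker Red CMTPX staining in the red channel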; for lipid storage change, negative = inhibition: % is set by controls: 0 for no effect and ±100 for the full control effect", "conditions": "BODIPY lipid droplet fluorescence, 18-24 h, cells fed with added oleic acid; cell number change: measured here: cell count max response; series mostly up to 46.1 µM", "outline": "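Laser-scanning cytometry quantifies lipid droplet accumulation (500–530 nm total intensity; droplet/cell object ratio) in oleic acid-fed (400 uM added) Drosophila S3 cells treated with a concentration series. 20 uM Triacsin C defined 100% inhibition.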", "units": {"cell number change": "%"}, "values": [{"compound": "CC(=O)Oc1ccc2nc(-c3cccs3)oc(=O)c2c1", "Potency": "inactive", "cell number change": -22.5}, {"compound": "Cc1ccc(NC(=O)CSc2nnc(C3CC3)n2N)cc1S(=O)(=O)N1CCOCC1", "Potency": "inactive", "cell number change": 12.4}, {"compound": "Cc1ccc(Cn2c(=N)c(C(=O)NCCN3CCOCC3)cc3c(=O)n4ccccc4nc32)cc1", "Potency": "inactive", "cell number change": 21.5}, {"compound": "COc1ccc(NC(=O)C2C3C=CC4(O3)C2C(=O)N(CCCN2CCCCC2)C4C(=O)NC2CCCC(C)C2C)cc1", "note": "(stereo not given)", "Potency": "inactive", "cell number change": 20.6}, {"compound": "Cc1cc(C)n(-c2cc(N3CCOCC3)ncn2)n1", "Potency": "inactive", "cell number change": -1.49}, {"compound": "O=C(CCCn1c(=O)c2sccc2n(CC(=O)NCC2CCCO2)c1=O)NCc1ccco1", "note": "(stereo not given)", "Potency": "inactive", "cell number change": 3.33}, {"compound": "Cc1ccccc1-c1nc(CSc2nc3c(c(=O)[nH]2)CCC3)c(C)o1", "Potency": "inactive", "cell number change": -21.7}, {"compound": "O=C(NCC1CCCO1)C1CCN(C2CCN(C(=O)Cc3ccsc3)CC2)CC1", "note": "(stereo not given)", "Potency": "inactive", "cell number change": -8.37}, {"compound": "Cc1ccc(/C(O)=C2/C(=O)C(=O)N(CCN3CCOCC3)C2c2ccccn2)cc1", "note": "(stereo not given)", "Potency": "29.1 µM (active)"}, {"compound": "O=c1oc2ccc(F)cc2c2c1C1O[C@](c3ccsc3)(Cc3c1ccc1ccccc31)O2", "cell number change": 2.65, "lipid storage change, negative = inhibition": "17.6% [at 9.22 µM] (inactive)"}, {"compound": "COc1ccc(C2=NC(c3ccccc3)CO2)cc1", "note": "(stereo not given)", "Potency": "inactive", "cell number change": -8.42}, {"compound": "O=C1CC(c2ccc3c(c2)OCCO3)Oc2ccc([N+](=O)[O-])cc21", "note": "(stereo not given)", "Potency": "7.31 µM (active)", "cell number change": -9.91}, {"compound": "CCOC(=O)CCN", "Potency": "inactive", "cell number change": 3.17}, {"compound": "O=C(Nc1nc(SCc2ccc(F)cc2)ns1)c1ccco1", "Potency": "inactive", "cell number change": -12.1}, {"compound": "Cc1ccc(OCc2ccc(-c3ccccc3)cc2)c([N+](=O)[O-])n1", "Potency": "inactive"}, {"compound": "CCCc1cc(=O)oc2c(C)c(OCC(=O)NCCCN3CCOCC3)ccc12", "Potency": "inactive", "cell number change": 7.37}, {"compound": "CC1CCN(C(=O)CCNS(=O)(=O)c2ccccc2)CC1", "Potency": "inactive", "cell number change": 9.54}, {"compound": "O=S(=O)(c1cccc2nsnc12)N1CCN(Cc2ccccc2)CC1", "Potency": "6.51 µM (active)", "cell number change": 1.32}, {"compound": "CC(C)CNC(=O)c1cccc2c1-c1ccccc1C2=O", "Potency": "inactive", "cell number change": 24.1}, {"compound": "CCN(CC)C(=O)COC(=O)c1ccc(O)cc1", "Potency": "20.6 µM (active)", "cell number change": 4.39}, {"compound": "CN(C)c1ccc(/C=N/NC(=O)c2ccnn2C)cc1", "Potency": "inactive", "cell number change": -10.8}, {"compound": "Cc1ccc(NC2CCCN(C(=O)c3cnc4ccccn4c3=O)C2)cc1C", "note": "(stereo not given)", "Potency": "inactive", "cell number change": 10.1}, {"compound": "CC(C)(C)NC(=O)Cn1ccc(=N)c2ccccc21", "Potency": "inactive", "cell number change": -1.29}, {"compound": "C=CCNC(=S)N1CC2(C)CN(C(=S)NCC=C)CC(C)(C1)C2=O", "Potency": "inactive", "cell number change": 9.2}, {"compound": "Cc1noc(C)c1COc1ccc(C(=O)N(C)CCOc2ccccc2)cc1", "Potency": "8.2 µM (active)", "cell number change": -18.6}, {"compound": "CS(=O)(=O)N(CC(=O)N/N=C/c1ccco1)c1ccccc1Br", "Potency": "inactive", "cell number change": 2.71}, {"compound": "CCN1CCN(c2cc(C)nc(-c3ccccc3O)n2)CC1", "Potency": "inactive", "cell number change": 0.893}, {"compound": "O=C(Oc1ccc(Cl)c2cccnc12)N1CCCCCC1", "Potency": "inactive", "cell number change": 0.575}, {"compound": "CN1/C(=C/c2cccc[n+]2CCO)Sc2ccccc21", "Potency": "inactive", "cell number change": 0.676}, {"compound": "COc1ccc(-c2cc(C(=O)NN)[nH]n2)cc1OC", "Potency": "inactive", "cell number change": 0.0556}, {"compound": "COc1cccc(N2CCN(c3ccc4nnc(CCC(=O)Nc5cccc(C(C)=O)c5)n4n3)CC2)c1", "Potency": "inactive", "cell number change": -9.88}, {"compound": "CCNS(=O)(=O)c1ccc(Br)c(OC)c1", "Potency": "25.9 µM (active)", "cell number change": -59.3}, {"compound": "CC(C)c1ccc2[nH]c3nc(SCC(=O)NC4CC4)nnc3c2c1", "Potency": "0.651 µM (active)", "cell number change": 8.7}, {"compound": "O=C(CN1C(=O)/C(=C/c2ccco2)SC1=S)Nc1ccc(C(=O)O)c(O)c1", "Potency": "20.6 µM (active)", "cell number change": 25.4}, {"compound": "O=C(N/N=C/c1ccco1)c1cc(C2CC2)nc2ccccc12", "Potency": "inactive", "cell number change": -1.9}, {"compound": "CCOC(=O)C1(Cc2cccc(Cl)c2)CCCN(C(=O)c2cc(CC)on2)C1", "note": "(stereo not given)", "Potency": "2.31 µM (active)", "cell number change": -22.9}, {"compound": "CCc1nnc(NC(=O)CCC(=O)NCc2ccc(C)cc2)s1", "Potency": "inactive"}, {"compound": "O=C(/C=C/c1ccc([N+](=O)[O-])cc1)c1cccs1", "Potency": "inactive", "cell number change": 1.74}, {"compound": "CC(=O)c1ccc(Oc2cc(C(F)(F)F)cnc2C(N)=O)cc1", "Potency": "inactive", "cell number change": 26.2}, {"compound": "Cc1cc(=O)oc2c3c(cc(OCC(=O)NCC(=O)O)c12)OC(C)(C)CC3", "Potency": "inactive", "cell number change": 13.8}, {"compound": "CCCOc1ccc(C(=O)O)cc1", "Potency": "inactive", "cell number change": 0.594}, {"compound": "O=C(NCCCN1CCOCC1)c1ccccc1", "Potency": "20.6 µM (active)", "cell number change": -23.2}, {"compound": "NNC(=O)c1ccc2[nH]c3c(c2c1)CCCC3", "Potency": "inactive", "cell number change": 7}, {"compound": "COc1ccc(NC(=O)C2=CC(c3ccc(C)cc3)=NS(=O)(=O)N2C)cc1", "Potency": "5.17 µM (active)", "cell number change": 4.61}, {"compound": "CSCCC(NC(=O)c1ccc(Cl)cc1Cl)C(=O)N(C)Cc1nc2ccccc2c(=O)[nH]1", "note": "(stereo not given)", "lipid storage change, negative = inhibition": "1.6% [at 0.0737 µM] (inactive)"}, {"compound": "COCCOC(=O)c1c(NC(=O)COC(=O)Cc2cccc(OC)c2)sc(C(N)=O)c1C", "Potency": "6.51 µM (active)"}, {"compound": "NNC(=O)COc1ccc2oc3c(c2c1)CCCC3", "Potency": "inactive", "cell number change": 10.5}, {"compound": "O=C(Nc1cccc(Cl)c1)c1ccc2c(=O)n3c(nc2c1)CCCCC3", "Potency": "inactive", "cell number change": -6.1}, {"compound": "COc1ccc(CN2CCC(C)CC2)cc1OCc1ccccc1", "Potency": "inactive", "cell number change": 4.43}, {"compound": "O=C(c1ccc(C#CC2(O)CCCCC2)cc1)N1CCOCC1", "Potency": "inactive", "cell number change": 5.75}]}]}
